Screening data: PubChem BioAssay, National Center for Advancing Translational Sciences (NCATS)
Luc counter – counter-screen: inhibitors of Kinase-Glo firefly luciferase. hit rate 0.28% among 200,000. AID 1379. Potency, µM (top dose mostly 38.3 µM), actives largely listed as inhibitors. Kinase-Glo luciferase, ATP luminescence, 8 min; further: nearly all actives have a fitted effect of over 60% in size
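Luminescence was the read-out, taken after 8-minute incubation at ambient temperature. Luciferase turned over luciferin with 10 uM ATP in imidazole pH 7.2 buffer containing KCl, MgCl2, Tween 20 and BSA.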
NPC1 promoter act – activators of NPC1 promoter | hit rate 2.4% among 320,000 | Potency, µM (series often up to 9.22 µM), actives largely listed as activators | Huh7 NPC1 promoter luciferase reporter, 24 h; further: nearly all actives have a fitted effect of over 60% in size
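Quantitative HTS used a cell-based reporter: Huh7 cells stably bearing the NPC1 promoter upstream of luciferase were treated with compounds for 24 h, and promoter activation was read as luminescence.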
ELG1 genotox – induces genotoxicity in HEK293T cells with luciferase-tagged ELG1. HEK293T ELG1-luciferase reporter, luminescence, 16 h. Potency, µM (top dose mostly 46 µM), hits mostly activators. hit rate 1.3% among 330,000; further: nearly all actives have a fitted effect of over 60% in size
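ELG1-luciferase HEK293T cells, 2,000/well; compound pinned in; 16 hr, 37 °C, 5% CO2; ONE-Glo, 30 min RT; luminescence on CCD imager.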
FLuc counter – inhibits or activates purified firefly luciferase, miR-21 counter-screen; P08659; hit rate 6.9% among 360,000; Potency, µM (doses to about 57.5 µM), usual class: inhibitors; purified FLuc, Km substrates, luminescence inhibition; further: nearly all actives have a fitted effect of over 55% in size
Target sequence (P08659 whole entry, looked up): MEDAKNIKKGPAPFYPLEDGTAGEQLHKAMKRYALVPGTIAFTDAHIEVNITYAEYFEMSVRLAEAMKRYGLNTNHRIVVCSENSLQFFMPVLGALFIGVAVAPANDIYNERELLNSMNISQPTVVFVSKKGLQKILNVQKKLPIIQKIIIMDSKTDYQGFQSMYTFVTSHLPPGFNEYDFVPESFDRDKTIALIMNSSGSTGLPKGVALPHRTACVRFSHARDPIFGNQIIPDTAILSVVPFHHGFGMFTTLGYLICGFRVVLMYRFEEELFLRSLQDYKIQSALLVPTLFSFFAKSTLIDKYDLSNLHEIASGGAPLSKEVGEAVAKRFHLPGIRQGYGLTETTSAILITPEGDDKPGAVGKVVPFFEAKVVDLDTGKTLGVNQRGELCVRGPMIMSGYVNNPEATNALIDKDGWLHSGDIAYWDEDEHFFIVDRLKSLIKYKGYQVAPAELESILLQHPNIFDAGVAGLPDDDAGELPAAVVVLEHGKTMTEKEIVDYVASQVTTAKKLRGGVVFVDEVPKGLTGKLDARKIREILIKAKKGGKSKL
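Purified P. pyralis luciferase, 10 nM final, with Km-level 10 uM D-luciferin and 10 uM ATP in 50 mM Tris acetate pH 7.5, 10 mM Mg acetate, 0.01% Tween-20, 0.05% BSA; 6-point qHTS titration about 60 µM downward; luminescence read.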
Rab9 prom act – Rab9 promoter activation | Huh7 Rab9 promoter-luciferase reporter, luminescence, 24 h | Potency, µM (series often up to 9.22 µM), most hits filed as activators | hit rate 2.8% among 320,000; further: nearly all actives have a fitted effect of over 60% in size
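Promoter activation is measured as luciferase luminescence in Huh7 cells stably transfected with a Rab9 promoter–luciferase construct, following 24 h compound exposure at 37 °C and 10 min reagent incubation at ambient temperature.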
SMN2 splice up – enhancers of SMN2 splice variant expression; hit rate 2.8% among 210,000; Potency, µM (doses to about 46.1 µM), most hits filed as activators; HEK293 SMN2-luciferase splicing reporter, luminescence, 30-36 h; AID 1458; further: nearly all actives have a fitted effect of over 55% in size
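HEK293 cells carry an SMN2 minigene-luciferase reporter in which exon 7 inclusion puts luciferase in frame. Cells were seeded at 2000 cells/well, attached for 10-12 hours, then exposed to compounds for 30-36 hours at 37C before ONE-Glo luminescence.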
A number is an active result; – = inactive; ? = inconclusive; · = no result shown; [ ] = remark or other dose. An excerpt weighted towards active compounds, which were near 7.4% of everything screened. The call rests on the fitted dose curve; in most records, active means well fitted curve in the direction sought with a large enough effect; inconclusive means small, poorly fitted or top-dose-only effect, or another doubt; inactive means no such curve, though single readings can be large; an effect the other way counts as inactive or inconclusive.

SMILES	Luc counter	NPC1 promoter act	ELG1 genotox	FLuc counter	Rab9 prom act	SMN2 splice up
Cc1cc(S(=O)(=O)NCCCN2CCOCC2)c(C)cc1Cl	·	–	–	–	–	·
CCc1cc(C(=O)NNC(=S)Nc2ccccc2C)cs1	–	3.5µM	?	6.7µM	2.8µM	14µM
CC1(C)OC(=O)C=C[C@@]2(C)C1C[C@@H](O)[C@]1(C)C2CC[C@@]2(C)C(c3ccoc3)OC(=O)[C@H]3O[C@]321 (stereo not given in full)	–	·	·	·	·	–
O=C(CSc1nnc(-c2ccccn2)o1)Nc1cccc(Cl)c1	·	?	–	·	2.2µM	·
CCN1C(=O)/C(=C\C=C2/C=CC=CN2CC)SC1=S	?	1.6µM	21µM	3.8µM	1.4µM	5.6µM
CS(=O)(=O)c1ccccc1C(=O)Nc1ccc(-c2nc3ccccc3[nH]2)cc1	·	?	–	13µM	3.5µM	·
Cc1ccc(NC(=O)c2cccs2)cc1	–	2.5µM	13µM	12µM	2.5µM	?
CCc1ccc(NCc2nc(-c3ccccc3)no2)cc1	–	–	?	?	–	–
CC(C)=C[C@H]1[C@@H](C(=O)Oc2ccccc2C(C)C)C1(C)C	–[7.66 µM]	·	·	·	·	–[9.22 µM]
CCOC(=O)c1nn(-c2ccc(C)cc2)cc1C(=O)c1ccccc1	–	4µM	2.6µM	1.9µM	2.8µM	11µM
Cc1ccc(OCc2ccc(-c3ccccc3)cc2)c([N+](=O)[O-])n1	·	–	–	?	–	·
C/C=C/C(=O)Nc1nnc(C2CCCCC2)s1	–	–	–	27µM	–	·
COc1ccc(Cl)cc1NC(=O)COC(=O)C1CCCCC1	·	–	–	15.1µM	–	·
Cn1c(=N)n(CC(=O)c2ccc(F)cc2)c2ccccc21	·	?	?	1.3µM	0.89µM	·
COc1ccc(C(=O)N[C@H](C(=O)Nc2nc3c(s2)CCCC3)C(C)C)cc1	–	–	–	15µM	–	?
COc1cc(/C=C/c2nc3ccccc3c(=O)[nH]2)cc(OC)c1OC	·	–	–	?	–[1.84 µM]	·
CCOC(=O)c1cc(-c2ccccc2)n(CC(=O)NCc2ccccc2OC)c1C	·	·	·	–	·	·
Cc1cc(=O)n2nc(-c3ccccc3)sc2n1	–	?	?	?	2µM	13µM
CC(C)c1ccc(-c2cc(C(=O)NN3CCN(C)CC3)c3ccccc3n2)cc1	–	?	?	0.601µM	?	?
Cc1ccc(/C=N/NC(=O)CNC(=O)c2cccs2)o1	–	–	–	–	–	–
COc1ccc(/C=N/NC(=O)Cc2ccc(Cl)cc2)cc1OC	–	–	?	–	–	–
Cn1c(N/N=C/c2c[nH]c3ccccc23)nc2ccccc21	–	?	–	1.5µM	?	–
COc1ccc(/C=C\c2nc(=O)c3ccccc3o2)cc1	–	?	?	3.79µM	?	·
COCCNC(=O)c1ccccc1-c1nc(-c2ccccc2OC)no1	–	?	–	?	–	–
c1ccc2nc3c(nc2c1)[nH]c1ccccc13	–	3.16µM	9.2µM	3.79µM	0.891µM	11.2µM
SMILES	Luc counter	NPC1 promoter act	ELG1 genotox	FLuc counter	Rab9 prom act	SMN2 splice up
Cc1cccc(Nc2ncnc3nc[nH]c23)c1	–	–	?	?	?	?
O=C(NCc1ccccc1)Nc1cccn(Cc2ccccc2Cl)c1=O	–	–	–	8.5µM	–	–
CCc1nc2ccc(C(=O)NCc3ccc(OC)c(OC)c3)cc2nc1CC	·	·	·	–	·	·
CN(C)S(=O)(=O)c1ccc(C(=O)Nc2cc3c(cc2C(=O)O)OCCCO3)cc1	·	–	–	15µM	–	·
CC1(C)Cc2nc3sc4c(SCC(=O)O)ncnc4c3cc2CO1	·	?	–	0.379µM	?	·
Cc1ccc(C(=O)c2coc3ccc(O)c(Cl)c23)cc1	–	–	?	19µM	–	–
CCOc1ccc(C2C=C(c3ccc(C)cc3)Nc3nnnn32)cc1 (stereo not given)	–	–	–	–	–	–
S=C(Nc1ccccc1)Nc1ccccc1C#Cc1ccccc1	–	·	·	·	·	–
Cc1cc(N)c2cc(NC(=O)Nc3ccc4nc(C)cc(N)c4c3)ccc2n1	–[7.66 µM]	·	·	·	·	–[9.22 µM]
Cc1nc2ccc([N+](=O)[O-])cc2[nH]1	–	–	–	–	–	–
